Results from PubChem BioAssay.
The source made the active and inactive calls.

How the values were obtained:
[1] = optical density shifts of acrAB sulA E. coli – strain DRC41, OD650, 48 h, E. coli filamentation inducer project, primary screen (AID 1152); conditions: higher = more signal, called active from +8 up or from −8 down;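 further: E. coli MC1000 strain DRC41 lacking acrAB efflux pump and sulA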
[2] = probe aLefty1 binding on compound microarray – biochemical, small-molecule microarray, 635/667 nm fluorescence, primary screen (AID 1153); conditions: higher = more signal;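 further: score merges spot fluorescence with signal-to-noise ratio from the scanned slide images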
[3] = plasmodial surface anion channel blockers, osmotic lysis – cell-based, P. falciparum Indochina, OD700, 1 h, primary screen (AID 1154); conditions: P. falciparum Indochina infected RBC osmotic lysis, higher = more signal, called active from +8 up or from −8 down
[4] = plasmodial surface anion channel blockers, osmotic lysis – cell-based, P. falciparum Indochina, OD700, 2 h, primary screen (AID 1155);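 further: lysis reports solute entry through the parasite surface anion channel PSAC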; conditions: P. falciparum Indochina infected erythrocytes, higher = more signal, called active from +8 up or from −8 down
[5] = changes in parasitized red cell lysis, either direction – P. falciparum Indochina, OD700, 3 h, PSAC antagonist project, primary screen (AID 1156); conditions: P. falciparum-infected erythrocytes, osmotic lysis, higher = more signal, called active from +8 up or from −8 down
[6] = plasmodial surface anion channel blockers, osmotic lysis – cell-based, P. falciparum Indochina, OD700, 18 h, primary screen (AID 1157); conditions: P. falciparum Indochina infected erythrocytes, osmotic lysis OD700, 18 h; higher = more signal, called active from +8 up or from −8 down
[7] = S6 kinase pathway phospho-S6 level changes – cell-based, A549, cytoblot, luminescence, serum-stimulated, primary screen (AID 1158); conditions: 5 h, higher = more signal;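 further: serum-stimulated A549 lung adenocarcinoma cells; signal is phosphorylated S6 detected by cytoblot immunostaining with HRP secondary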
[8] = biological target: NADPH oxidase 2 (Homo sapiens) (UniProt P04839); test: compounds shifting NOX2 Amplex Red fluorescence – cell-based, HEK293-NOX2, PMA-stimulated, NOX inhibitor project, primary screen (AID 1159); conditions: 45 min, higher = more signal, called active from +8 up or from −8 down; further: test concentration not given here
Sequence of NADPH oxidase 2 (Homo sapiens) (P04839 whole entry, looked up): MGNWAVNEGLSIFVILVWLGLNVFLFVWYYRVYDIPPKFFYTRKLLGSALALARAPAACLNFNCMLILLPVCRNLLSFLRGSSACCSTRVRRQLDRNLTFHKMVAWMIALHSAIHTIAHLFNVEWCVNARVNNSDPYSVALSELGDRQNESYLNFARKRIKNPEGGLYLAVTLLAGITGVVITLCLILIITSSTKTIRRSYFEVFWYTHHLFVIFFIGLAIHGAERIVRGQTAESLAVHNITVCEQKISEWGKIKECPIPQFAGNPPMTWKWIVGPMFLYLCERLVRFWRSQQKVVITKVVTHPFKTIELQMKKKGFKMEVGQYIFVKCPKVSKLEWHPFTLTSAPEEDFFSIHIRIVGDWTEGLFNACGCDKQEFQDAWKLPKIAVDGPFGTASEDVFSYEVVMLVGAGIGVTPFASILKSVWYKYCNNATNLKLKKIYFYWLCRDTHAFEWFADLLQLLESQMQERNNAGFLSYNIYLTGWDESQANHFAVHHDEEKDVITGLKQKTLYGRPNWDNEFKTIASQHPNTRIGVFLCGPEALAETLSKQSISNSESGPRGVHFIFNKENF

[9] = biological target: NADPH oxidase 4 (Homo sapiens) (UniProt Q9NPH5); test: compounds shifting NOX4 Amplex Red fluorescence – cell-based, HEK293-NOX4, tetracycline-induced, NOX inhibitor project, primary screen (AID 1160); conditions: HEK293-NOX4, Amplex Red H2O2 fluorescence, 45 min; higher = more signal, called active from +8 up or from −8 down
Sequence of NADPH oxidase 4 (Homo sapiens) (Q9NPH5 whole entry, looked up): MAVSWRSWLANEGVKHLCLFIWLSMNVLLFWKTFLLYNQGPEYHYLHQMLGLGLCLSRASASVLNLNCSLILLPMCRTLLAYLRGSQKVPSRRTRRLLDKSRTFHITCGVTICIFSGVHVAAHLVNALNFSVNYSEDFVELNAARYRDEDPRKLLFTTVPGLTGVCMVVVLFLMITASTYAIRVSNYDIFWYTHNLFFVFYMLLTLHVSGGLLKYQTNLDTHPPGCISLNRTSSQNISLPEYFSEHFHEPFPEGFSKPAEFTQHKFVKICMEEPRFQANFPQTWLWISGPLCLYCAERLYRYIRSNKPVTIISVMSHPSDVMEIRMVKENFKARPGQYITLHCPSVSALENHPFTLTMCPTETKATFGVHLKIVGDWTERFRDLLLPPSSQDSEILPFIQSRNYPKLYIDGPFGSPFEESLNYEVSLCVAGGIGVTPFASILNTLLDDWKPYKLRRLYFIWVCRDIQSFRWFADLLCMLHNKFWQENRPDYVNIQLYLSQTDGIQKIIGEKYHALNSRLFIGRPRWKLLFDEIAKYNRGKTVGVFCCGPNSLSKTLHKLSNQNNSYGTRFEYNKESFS

[10] = biological target: NADPH oxidase 5 (Homo sapiens) (UniProt Q96PH1); test: compounds shifting NOX5 Amplex Red fluorescence – cell-based, HEK293-NOX5, NOX inhibitor project, primary screen (AID 1161); conditions: HEK293-NOX5, ionomycin, 45 min, higher = more signal
Sequence of NADPH oxidase 5 (Homo sapiens) (Q96PH1 whole entry, looked up): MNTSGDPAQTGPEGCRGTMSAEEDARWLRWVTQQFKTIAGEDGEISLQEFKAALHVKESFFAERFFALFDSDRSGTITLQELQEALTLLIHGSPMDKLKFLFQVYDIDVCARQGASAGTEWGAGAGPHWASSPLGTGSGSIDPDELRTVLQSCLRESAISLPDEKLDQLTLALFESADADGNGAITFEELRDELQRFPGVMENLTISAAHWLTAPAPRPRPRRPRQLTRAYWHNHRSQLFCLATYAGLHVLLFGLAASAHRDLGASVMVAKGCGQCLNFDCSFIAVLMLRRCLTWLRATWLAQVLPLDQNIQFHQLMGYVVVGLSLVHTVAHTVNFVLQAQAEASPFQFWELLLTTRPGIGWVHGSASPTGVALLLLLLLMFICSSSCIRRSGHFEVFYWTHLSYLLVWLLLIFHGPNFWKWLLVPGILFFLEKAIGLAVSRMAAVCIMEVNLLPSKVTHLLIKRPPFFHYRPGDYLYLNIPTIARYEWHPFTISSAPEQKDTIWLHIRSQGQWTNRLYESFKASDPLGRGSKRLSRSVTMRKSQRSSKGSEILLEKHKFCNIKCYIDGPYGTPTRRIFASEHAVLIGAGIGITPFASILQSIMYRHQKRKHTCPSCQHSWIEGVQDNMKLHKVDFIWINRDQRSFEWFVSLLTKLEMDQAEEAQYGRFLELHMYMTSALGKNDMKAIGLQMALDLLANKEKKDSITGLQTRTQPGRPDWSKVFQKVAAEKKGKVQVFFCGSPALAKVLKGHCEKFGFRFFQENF

[11] = compound effects on lung adenocarcinoma cell viability – A549, calcein-AM fluorescence, 48 h, basal, profiling panel (AID 1162); conditions: higher = more signal; further: test concentration not given here
[12] = compound effects on differentiated 3T3-L1 adipocyte viability – cell-based, 3T3-L1 adipocytes, calcein-AM fluorescence, 48 h, basal, profiling panel (AID 1163); conditions: 3T3-L1 adipocytes viability, higher = more signal; further: test concentration not given here
[13] = compound effects on hepatocellular carcinoma cell viability – HepG2, calcein-AM fluorescence, 48 h, basal, profiling panel (AID 1164); conditions: higher = more signal; further: test concentration not given here
[14] = compound effects on multiple myeloma cell viability – MM1S, calcein-AM fluorescence, 48 h, basal, profiling panel (AID 1165); conditions: higher = more signal; further: test concentration not given here
[15] = calcein-AM signal in unstimulated myeloma cells – cell-based, calcein-AM fluorescence, 48 h, PK04 Diversity Set, profiling panel (AID 1166); conditions: RPMI8226 myeloma viability, higher = more signal;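 further: cells grown under basal conditions without added stimulus; test concentration not given here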
[16] = JC-1 mitochondrial signal, unstimulated HepG2 cells – cell-based, JC-1 fluorescence, 24 h, 100 nL compound, profiling panel (AID 1167); conditions: HepG2 mitochondrial potential, higher = more signal; further: test concentration not given here
[17] = JC-1 mitochondrial signal, unstimulated adipocytes – cell-based, JC-1 fluorescence, 3T3-L1 adipocytes, 24 h, 100 nL compound, profiling panel (AID 1168); conditions: JC-1 mitochondrial fluorescence, higher = more signal, called active from +8 up or from −8 down; further: test concentration not given here
[18] = JC-1 mitochondrial signal, unstimulated myeloma cells – cell-based, JC-1 fluorescence, RPMI8226, 24 h, 100 nL compound, profiling panel (AID 1169); conditions: JC-1 mitochondrial potential fluorescence, higher = more signal; further: test concentration not given here
[19] = JC-1 mitochondrial signal, unstimulated MM1S myeloma – cell-based, JC-1 fluorescence, 24 h, 100 nL compound, profiling panel (AID 1170); conditions: MM1S mitochondrial potential, higher = more signal; further: test concentration not given here
[20] = resazurin metabolic signal in A549 cells – cell-based, resazurin fluorescence, 24 h, PK04 Diversity Set, profiling panel (AID 1171); conditions: A549 viability, higher = more signal, called active from +8 up or from −8 down; further: test concentration not given here

Structure (SMILES)	z-score [1]	composite z-score [2]	z-score [3]	z-score [4]	z-score [5]	z-score [6]	z-score [7]	z-score [8]	z-score [9]	z-score [10]	z-score [11]	z-score [12]	z-score [13]	z-score [14]	z-score [15]	z-score [16]	z-score [17]	z-score [18]	z-score [19]	z-score [20]
C[C@H]1NC(=O)C([C@@H](C)OCc2ccccc2)NC(=O)[C@@]23C(=O)N[C@@H](Cc4ccccc4)C2[C@H](C)[C@@]2(C)O[C@H]2C3/C=C/CC/C=C/CNC1=O (stereo not given in full)	1.85 (inactive)	-0.0094	1.79 (inactive)	0.76 (inactive)	0.89 (inactive)	0.107 (inactive)	0.888	1.24 (inactive)	-0.179 (inactive)	0.815	0.33	0.221	0.456	-0.728	-1.2	2.67	0.434 (inactive)	0.452	1.84	-0.757 (inactive)
COC(=O)[C@@]1(Cc2ccc(OC)cc2)[C@H]2c3cc(C(=O)N4CCCC4)n(Cc4ccc(C)o4)c3C[C@H]2CN1C(=O)c1ccccc1	-1.5 (inactive)	1.34	1.63 (inactive)	-0.605 (inactive)	1.07 (inactive)	0.0276 (inactive)	-1.8	-4.49 (inactive)	-2.62 (inactive)	-0.354	-3.86	-3.17	-5.75	-3.31	-4.69	-4.45	3.65 (inactive)	-0.815	-2.9	-7.08 (inactive)
COc1ccc([Si](C)(C)[C@@H]2[C@@H](CCO)O[C@]3(C(=O)N(Cc4ccccc4)c4ccc(N5CCCCC5=O)cc43)[C@H]2C)cc1	2.13 (inactive)	0.0984	3.59 (inactive)	1.19 (inactive)	-0.121 (inactive)	0.231 (inactive)	0.863	-0.421 (inactive)	-0.278 (inactive)	1.37	-0.887	2.07	-1.02	-1.58	-4.08	0.311	-0.258 (inactive)	-0.776	-0.786	-1.88 (inactive)
COCCOC(=O)N1C(=O)[C@@]2(c3cc(C#CCNC(N)=O)ccc31)[C@H](C(=O)N1CCCCCCC1)[C@H]1C(=O)O[C@H](c3ccccc3)[C@H](c3ccccc3)N1[C@@H]2c1ccc(OCCO)cc1	0.0904 (inactive)	0.174	4.45 (inactive)	1.89 (inactive)	1.99 (inactive)	1.25 (inactive)	0.437	1.53 (inactive)	1.25 (inactive)	0.0911	0.626	0.636	1.46	0.246	1.01	-1.47	-2.15 (inactive)	-0.764	-1.75	-0.619 (inactive)
Cc1ccc(S[C@]2(C(=O)O)CC(=O)N(C3CCCCC3)[C@@H]2c2ccc(CO)cc2)cc1	0.858 (inactive)	-0.672	2.06 (inactive)	0.0744 (inactive)	0.854 (inactive)	0.0854 (inactive)	-0.158	1.09 (inactive)	0.585 (inactive)	0.763	-0.0959	-0.753	0.952	-0.634	0.761	0.318	0.144 (inactive)	-0.148	-0.776	-0.345 (inactive)
C=CCOC(=O)[C@@H]1[C@H]2C(=O)O[C@H](c3ccccc3)[C@H](c3ccccc3)N2[C@H](c2ccc(OCCOC(=O)[C@H]3C[C@H]4C(=O)N[C@@H](Cc5ccccc5)C(=O)N4[C@H]3c3cccc(OCCO)c3)cc2)[C@@]12C(=O)Nc1ccc(I)cc12	-0.804 (inactive)	0.403	1.94 (inactive)	1.79 (inactive)	-1.66 (inactive)	0.619 (inactive)	0.652	2.21 (inactive)	0.45 (inactive)	1.98	0.188	-0.282	0.921	-3.18	-0.493	0.244	0.473 (inactive)	-0.903	-1.57	0.535 (inactive)
COC(=O)c1c(CC[C@@H](CO)NC(=O)N[C@@H](C)Cn2cc(C3(O)CCCC3)nn2)oc(C(C)=O)c1C(=O)OC	-0.274 (inactive)	0.0561	1.88 (inactive)	-0.8 (inactive)	0.816 (inactive)	-1.45 (inactive)	2.2	-2.54 (inactive)	-1.84 (inactive)	-2.35	0.329	1.45	-0.299	-2.1	-0.371	-0.428	1.04 (inactive)	-0.357	0.932	-0.514 (inactive)
C=CCNC(=O)[C@H]1[C@@H]2C(=O)O[C@@H](c3ccccc3)[C@@H](c3ccccc3)N2[C@@H](c2ccc(O)cc2)[C@]12C(=O)N(C(=O)OCCOC)c1ccc(C#CC3(O)CCCCCC3)cc12	1.91 (inactive)	0.0313	0.842 (inactive)	0.788 (inactive)	0.0365 (inactive)	0.222 (inactive)	0.281	1.37 (inactive)	0.903 (inactive)	1.89	0.904	0.76	2.26	-1.2	-3.53	-1.84	0.509 (inactive)	-0.713	-0.808	-0.316 (inactive)
CCCNC(=O)[C@@H]1c2ccccc2C(=O)N(CC23CC4CC(CC(C4)C2)C3)[C@H]1c1ccc(CO)cc1	-0.59 (inactive)	0.376	2.45 (inactive)	0.79 (inactive)	1.88 (inactive)	0.276 (inactive)	0.171	0.717 (inactive)	-1.2 (inactive)	-2.76	-0.242	0.487	0.275	-0.671	-2.49	1.81	-0.0153 (inactive)	-0.236	0.141	0.704 (inactive)
